Assay outcomes: PubChem, National Center for Advancing Translational Sciences (NCATS)
NPSR antagonist = qHTS Assay for Antagonists of the Neuropeptide S Receptor: cAMP Signal Transduction; Q6W5P4; CHO-NPSR cells, cAMP TR-FRET, antagonist mode; Potency, µM (series often up to 38.3 µM), most hits filed as inhibitors; hit rate 1% among 220,000; AID 1461, 2008; note: nearly all actives have a fitted effect of over 50% in size
Target sequence (Q6W5P4 whole entry, looked up): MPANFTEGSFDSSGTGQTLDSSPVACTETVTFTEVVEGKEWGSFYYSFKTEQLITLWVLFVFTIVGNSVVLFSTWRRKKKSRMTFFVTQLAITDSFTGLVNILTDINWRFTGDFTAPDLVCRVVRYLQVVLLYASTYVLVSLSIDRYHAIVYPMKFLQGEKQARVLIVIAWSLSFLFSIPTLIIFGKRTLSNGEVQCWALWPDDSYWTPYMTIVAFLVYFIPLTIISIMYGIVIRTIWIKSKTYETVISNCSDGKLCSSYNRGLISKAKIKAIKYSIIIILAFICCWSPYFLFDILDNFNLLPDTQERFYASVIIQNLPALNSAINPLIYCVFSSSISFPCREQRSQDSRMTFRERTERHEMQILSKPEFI
Tau fluor counter = Counterscreen qHTS for Inhibitors of Tau Fibril Formation, Fluorescence Polarization; Potency, µM (series often up to 57.7 µM); tau K18 P301L Alexa594 fluorescence, heparin fibrillization; hit rate 0.93% among 280,000; AID 1463, 2008; note: nearly all actives have a fitted effect of over 55% in size
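Human K18 P301L tau (15 uM unlabeled plus 0.24 uM Alexa 594-labeled, final) in 100 mM sodium acetate pH 7 was mixed with compound and 20 uM heparin and incubated 6 hr at 37 C.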
KinaseGlo FLuc = Counterscreen for Luciferase (Kinase-Glo TM) Inhibition | hit rate 0.28% among 200,000 | Potency, µM (highest dose often 38.3 µM), hits mostly inhibitors | Kinase-Glo luciferase, ATP luminescence, 8 min; note: nearly all actives have a fitted effect of over 60% in size
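Recombinant Kinase-Glo luciferase, 10 uM ATP (linear range), luciferin; imidazole pH 7.2 / KCl / MgCl2 / Tween / BSA buffer; 8 min RT; luminescence.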
Tau fibril FP = qHTS for Inhibitors of Tau Fibril Formation, Fluorescence Polarization | hit rate 0.39% among 280,000 | Potency, µM (doses to about 57.7 µM), actives largely listed as inhibitors | Microtubule-associated protein tau (Homo sapiens), P10636 | K18 P301L tau heparin fibrillization, Alexa594 FP, 6 h; note: nearly all actives have a fitted effect of over 55% in size
Target sequence (P10636 561-689 P618L limits assumed): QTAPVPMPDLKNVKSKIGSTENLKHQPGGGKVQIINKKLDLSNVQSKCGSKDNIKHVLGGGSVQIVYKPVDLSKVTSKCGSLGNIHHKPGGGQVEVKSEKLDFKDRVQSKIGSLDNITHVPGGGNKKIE
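Human K18 P301L fragment (15 uM unlabeled plus 0.24 uM Alexa 594-labeled) in 100 mM sodium acetate pH 7 with compound, aggregation induced by 20 uM heparin for 6 hr at 37 C. ThT (30 uM) added for 1 hr, then Alexa 594 FP read.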
Tau fibril ThT = qHTS for Inhibitors of Tau Fibril Formation, Thioflavin T Binding; recombinant tau K18 P301L (four-repeat tau fragment), heparin-induced fibrillization, ThT fluorescence; Microtubule-associated protein tau (Homo sapiens), P10636; hit rate 2.1% among 270,000; Potency, µM (highest dose often 57.4 µM), actives largely listed as inhibitors; AID 1460, 2008; note: nearly all actives have a fitted effect of over 55% in size
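Tau K18 P301L fragment (15 uM unlabeled plus 0.24 uM Alexa 594-labeled) in 100 mM sodium acetate pH 7 with compound, fibrillization induced by 20 uM heparin for 6 hr at 37 C. Thioflavin T (30 uM) added, fluorescence read after 1 hr (ex 450, em 510 nm).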
Each line names hits and unclear results; the compound was inactive in the other large screens; [ ] = dose if it differs, or a comment. A selection: hits, their analogues and other compounds. The true share with any hit is near 3.3%. Calls come from the whole dose curve; as a rule, active = well fitted curve in the direction sought with a large enough effect; inconclusive = small, poorly fitted or top-dose-only effect, or another doubt; inactive = no such curve, though single readings can be large; an effect the other way counts as inactive or inconclusive.

CN(C)c1ccc(/C=N/NC(=O)c2ccccn2)cc1	NPSR antagonist inconclusive, Tau fibril ThT inconclusive (no result: KinaseGlo FLuc)
O=C(NC1CCCCC1)c1ccc(Cn2c(SCc3cccc(F)c3)nc3cccnc32)cc1	none (no result: NPSR antagonist, KinaseGlo FLuc)
COc1cc(/C=N/Nc2nncn2/N=C/c2ccc(O)c(OC)c2)ccc1O	KinaseGlo FLuc 10µM, Tau fibril ThT inconclusive
O=C(Nc1ccc2c(c1)OCO2)c1ccc(N2CCCC2)c([N+](=O)[O-])c1	Tau fluor counter inconclusive, Tau fibril ThT 13µM
CC(C)(C)C1CCc2onc(C(=O)Nc3sc4c(c3C(N)=O)CCCC4)c2C1 (stereo not drawn)	Tau fibril FP inconclusive, Tau fibril ThT inconclusive (no result: NPSR antagonist, KinaseGlo FLuc)
O=C(N/N=C/C(Br)=C/c1ccccc1)c1cnccn1	Tau fibril ThT inconclusive (no result: KinaseGlo FLuc)
O=C(/C=C/c1ccc(Cl)c([N+](=O)[O-])c1)Nc1ccc(N2CCCC2)cc1	Tau fluor counter 17.8µM[quencher], Tau fibril ThT 0.891µM
CC(C)Oc1ccc(CNC(=O)c2ccc(NC(=O)c3nsc4ccccc34)cc2)cc1	Tau fibril FP inconclusive (no result: NPSR antagonist, KinaseGlo FLuc)
Cc1c2ccccc2c(CSC(=N)N)c2ccccc12	Tau fibril FP inconclusive, Tau fibril ThT 13µM (no result: NPSR antagonist)
O=C(N=Nc1c(O)[nH]c2ccc([N+](=O)[O-])cc12)c1ccccc1Cl	NPSR antagonist inconclusive, Tau fibril ThT inconclusive (no result: KinaseGlo FLuc)
COc1ccc(-c2nc3scc(CCNC(=O)c4cc(OC)cc(OC)c4)n3n2)cc1	none (no result: NPSR antagonist, KinaseGlo FLuc)
Cc1cc(N=Cc2c(O)ccc3ccccc23)no1	Tau fluor counter inconclusive, Tau fibril FP inconclusive, Tau fibril ThT 22.4µM (no result: KinaseGlo FLuc)
O=C(/C=C/c1ccco1)NC(=S)Nc1ccccc1O	Tau fluor counter inconclusive, Tau fibril ThT 22µM
C=CCN=C1NN=C(c2ccc3c(c2)OCCO3)CS1	KinaseGlo FLuc 10µM, Tau fibril ThT inconclusive
COc1ccc2[nH]c3c(N4CCC(O)(c5cccc(C(F)(F)F)c5)CC4)ncnc3c2c1	NPSR antagonist inconclusive, Tau fluor counter 16µM[quencher], Tau fibril ThT inconclusive
CNC(=S)N/N=C/c1ccc(-c2ccc(C(=O)O)cc2)o1	Tau fibril ThT inconclusive (no result: KinaseGlo FLuc)
CCN1C(=O)C2(C(C(=O)c3ccc(C)o3)=C(O)C(=O)N2CCCN2CCOCC2)c2ccccc21 (stereo not drawn)	none
O=C(/C=C/c1ccco1)NC(=S)Nc1ccccc1N1CCCC1	none
Cc1ccc(NC(=S)NC(=O)/C=C/c2ccco2)c(O)c1	Tau fibril ThT inconclusive
CCN1C(=O)C2(C(C(=O)c3cc4ccccc4o3)=C(O)C(=O)N2CCCN2CCOCC2)c2ccccc21 (stereo not drawn)	NPSR antagonist 7.9µM (no result: KinaseGlo FLuc)
C=CCN1C(=O)C(CC(=O)O)SC1=Nc1cccc([N+](=O)[O-])c1 (stereo not drawn)	none
Cc1cc(N=Cc2c(O)ccc3cc(Br)ccc23)no1	none
CCOC(=O)C1=C(Cc2ccc(Cl)cc2)C(=O)c2ccccc2C1=O	NPSR antagonist inconclusive, Tau fluor counter inconclusive, Tau fibril FP inconclusive, Tau fibril ThT 14.1µM
COc1ccc(Nc2ncc(C(=O)Nc3ccc(F)cc3F)c3ccccc23)cc1	Tau fluor counter 11µM[quencher], Tau fibril FP inconclusive, Tau fibril ThT inconclusive (no result: NPSR antagonist, KinaseGlo FLuc)
O=C(NCCc1ccccc1)c1ccc(Cn2c(SCc3cccc(F)c3)nc3cccnc32)cc1	none (no result: NPSR antagonist, KinaseGlo FLuc)
Cc1ccc(S(=O)(=O)Nc2ccccc2C(=O)O)c(C)c1	none (no result: NPSR antagonist, Tau fluor counter, Tau fibril FP, Tau fibril ThT)
CCCCNC(=O)C1=C(N)C(C(=O)Nc2ccc(C)c(S(=O)(=O)N3CCCCC3)c2)SC1=Nc1ccc(C)cc1C (stereo not drawn)	Tau fluor counter inconclusive
CCOc1cc(/C=N/NC(=O)c2cccc([N+](=O)[O-])c2)ccc1OS(=O)(=O)c1ccccc1	Tau fluor counter 14µM[quencher]
O=[N+]([O-])c1ccccc1NC(=S)N/N=C/c1ccc(O)c(O)c1	Tau fluor counter inconclusive, Tau fibril ThT 5.6µM
CCn1c2ccccc2c2cc(NC(=O)COC(=O)c3ccccc3O)ccc21	none
CCn1c2ccccc2c2cc(NC(=O)COC(=O)c3cc(S(N)(=O)=O)c(Cl)cc3Cl)ccc21	Tau fluor counter 8.9µM[quencher], Tau fibril ThT inconclusive
C/C(=N\Nc1cccc2cccnc12)c1ccc(N)cc1	Tau fluor counter inconclusive, Tau fibril FP inconclusive, Tau fibril ThT 25µM
O=C(N/N=C/c1ccc(F)cc1)c1cc(-c2ccc3c(c2)OCO3)n[nH]1	none (no result: KinaseGlo FLuc, Tau fibril ThT)
